Data on 106 compounds can be found in PubChem BioAssay AID504832 (National Center for Advancing Translational Sciences (NCATS), 2011).

About 18,000 (5.8%) of roughly 310,000 compounds were called active. Entries that show only a call come without a potency. Roughly 22% stayed inconclusive and do not appear here. Many of the other results were omitted from the sample, so actives are more common in it than they were. Values without a mark were called inactive. Calls come from the whole dose curve; as a rule, active = well fitted inhibition curve with a large enough effect; inconclusive = small, poorly fitted or top-dose-only effect, or another doubt; inactive = no such curve, though single readings can be large or run the other way.
Potency is the fitted concentration of half-maximal effect.

The test is described as follows: Primary qHTS for delayed death inhibitors of the malarial parasite plastid, 48 hour incubation. Particulars: P. falciparum luciferase growth in erythrocytes; series mostly up to 28.7 µM. Put shortly:
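First compound was added to culture medium, then infected red cells at 0.1% parasitemia and 2% hematocrit (final). After incubation at 37 C under 5% CO2, luciferase detection reagent was dispensed and light output recorded.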
With `Cc1cccc(C(=O)Nc2ccc(C(=O)N/N=C/c3cccc(C)n3)cc2)c1`, the Potency entry is “inactive”.
On to `COc1ccccc1-c1sc2ccccc2c1-c1ccc(C(C)=O)cc1`, for which the Potency entry was “inactive”.
Same read-out and setting: to `CN(CC#CCC(c1ccccc1)c1ccccc1)C(C)(C)C` belongs 9.28 µM (active).
`Cc1cc(=O)oc2cc(OCC(=O)N3CCN(c4ccc(F)cc4)CC3)c(Cl)cc12`: the Potency result was “inactive”.
Same read-out and setting: for `Cc1c(NC(=O)Nc2cccc([N+](=O)[O-])c2)c(=O)n(-c2ccccc2)n1C` the value was “inactive”; for `Cc1ccc(S(=O)(=O)NCCCn2ccnc2)cc1C(=O)NC(C)C`, “inactive”.
`Cc1ccccc1NC(=O)N1CCCC1C(=O)NCc1ccccc1` (stereo unspecified): the Potency result was “inactive”.
`CCCCCc1ccc(-c2ccc(OCC)cc2)nc1`: the Potency result was “inactive”.
Regarding `COc1ccc(C(=O)N2CCCCC2C(=O)Nc2ccc(-n3nc(C)cc3C)cc2)o1` (stereo unspecified), the Potency result is “inactive”.
On to `O=C(CN1C(=O)NC2(CCOc3ccccc32)C1=O)NCc1ccc(F)cc1` (stereo unspecified), for which the Potency result is “inactive”.
Regarding `O=C(C1CCN(Cc2ccc(Cl)cc2)CC1)N1CCN(Cc2ccc3c(c2)OCO3)CC1`, the Potency result was “inactive”.
The same measure, in the same setting: for `Cc1ccc2nc3n(c(=O)c2c1)CCC3` the value was “inactive”.
The same measure, in the same setting: for `Cc1ccnc(N2CCCC(C(=O)Nc3cc(F)ccc3C)C2)n1` (stereo unspecified) the value was “inactive”.
With `CC[C@]1(O)C[C@@H]2CN(CCc3c([nH]c4ccccc34)[C@@](C(=O)OC)(c3cc4c(cc3OC)N(C)[C@H]3[C@@](O)(C(=O)OC)[C@H](OC(C)=O)[C@]5(CC)C=CCN6CC[C@]43[C@@H]65)C2)C1`, the Potency was 0.208 µM (active).
On the same count and under the same terms, to `COc1cccc(OCc2nnc3n2N=C(c2ccccc2)C(CC(=O)O)S3)c1` (stereo unspecified) belongs “inactive”.
The same measure, in the same setting: to `O=C(NCCS(=O)(=O)c1ccc(Br)cc1)c1ccccc1Cl` belongs “inactive”; to `CCOc1ncccc1C(=O)OCC(=O)Nc1cccc(S(=O)(=O)N2CCCCCC2)c1`, “inactive”.
On the same count and under the same terms, to `CCOC(=O)C1(CCOC)CCN(Cc2ccc(C(=O)OC)cc2)CC1` belongs 10.4 µM (active).
For `CN(CC(=O)O)S(=O)(=O)c1ccc2oc3ccccc3c2c1`, the Potency result was “inactive”.
For the compound `CCN(CC)Cc1c(C(=O)OC)nnn1-c1nonc1N`, the Potency entry is “inactive”.
Same read-out and setting: to `Nc1ccc(C(=O)N2CCN(S(=O)(=O)c3ccc(Cl)cc3)CC2)cc1[N+](=O)[O-]` belongs 13.1 µM (active); to `CCCC(=O)N1CCN(c2nnc(-c3ccc(C)cc3)c3ccccc23)CC1`, 4.15 µM (active).
Still for that read-out and setting: for `CCCCn1c(SCC(=O)N2CCOCC2)nc2c1c(=O)n(C)c(=O)n2C` the value was “inactive”; for `CC(=O)Nc1ccc(S(=O)(=O)N2CCN(S(=O)(=O)c3cccs3)CC2)cc1`, “inactive”; for `CCC(C(=O)OCCN(CC)CC)c1ccccc1` (stereo unspecified), “inactive”.
On the same count and under the same terms, for `COc1ccc(C(C)=O)cc1COc1ccc(Cl)c(C)c1` the value was “inactive”; for `CCOc1ccc(OCc2ccc(C(=O)N(C)c3ccccc3)o2)cc1`, “inactive”; for `Cc1cc(=O)oc2c3c(cc(OCC(=O)NCCC(=O)N[C@@H](C)C(=O)O)c12)OC(C)(C)CC3`, “inactive”.
In the case of `CCOc1ccc2[nH]c(=O)c(CN(Cc3nnnn3CCc3ccccc3)CC3CCCO3)cc2c1` (stereo unspecified), the Potency is 13.1 µM (active).
On the same count and under the same terms, to `O=C(N/N=C/c1cccnc1)c1ccc(NC(=O)c2ccc(F)cc2)cc1` belongs “inactive”.
On to `O=C(NNC(=O)C1CCN(c2ncccn2)CC1)c1ccccc1`, for which the Potency entry is “inactive”.
Same read-out and setting: for `Cc1cc(NS(=O)(=O)c2ccc(NC(=O)C(C)Oc3cccc(C)c3C)cc2)nc(C)n1` (stereo unspecified) the value was “inactive”; for `O=C(CN1C(=O)CC(c2ccccc2)S(=O)(=O)c2ccccc21)NC1CCCC1` (stereo unspecified), “inactive”; for `COc1ccc(Cn2c(=O)sc3ccccc32)cc1OC`, “inactive”.
Regarding `c1ccc2cc(CCCc3cc4ccccc4cn3)ncc2c1`, the Potency entry was “inactive”.
Same read-out and setting: to `COc1cccc(CNS(=O)(=O)c2ccc3c(c2)N(C(C)=O)CCS3)c1` belongs “inactive”.
Regarding `N=c1oc2ccccc2cc1C(=O)N/N=C/c1ccccc1`, the Potency result is “inactive”.
Same read-out and setting: for `COc1ccc(C(O)(C2CCCCC2)C(CN2CCCC2)c2ccccc2)cc1` (stereo unspecified) the value was 11.7 µM (active); for `N#Cc1ccc(C(=O)OCC(=O)NC(=O)NC2CCCCC2)cc1`, “inactive”; for `S=C(NCc1ccc(Cl)cc1)NC1CCCCC1`, “inactive”.
Still for that read-out and setting: to `CCN(CC)C(=O)N(CC)Cc1ccccc1` belongs “inactive”.
Turning to `CN(C)[C@@H]1C(=O)C(C(N)=O)=C(O)[C@@]2(O)C(=O)C3=C(O)c4c(O)ccc(Cl)c4[C@@H](O)[C@H]3C[C@@H]12`, the Potency was 2.08 µM (active).
For the compound `O=C1C(=O)N(CCCN2CCOCC2)C(c2ccc([N+](=O)[O-])cc2)/C1=C(\O)c1ccc2c(c1)OCCO2` (stereo unspecified), the Potency result was “inactive”.
On the same count and under the same terms, for `COc1ccc(CNC(=O)c2ccc(Br)s2)cc1OC` the value was “inactive”.
On the same count and under the same terms, to `CN1C(=O)C(CC(=O)Nc2ccccc2)S/C1=N/c1nccs1` (stereo unspecified) belongs “inactive”.
Still for that read-out and setting: to `O=C(c1cccnc1)N1CCN(S(=O)(=O)c2cccs2)CC1` belongs “inactive”.
For `O=C(C1CCC1)N1CCN(c2ccccc2)CC1`, the Potency entry is “inactive”.
`O=C(NC1CCc2ccccc21)C12CN(Cc3ccccc3)CC1C(c1cccc([N+](=O)[O-])c1)=NO2` (stereo unspecified): the Potency is 3.7 µM (active).
`Cc1ccc(NC(=O)Cn2nnc(C(=O)NCc3ccco3)c2N)c(C)c1`: the Potency result was “inactive”.
The same measure, in the same setting: to `COc1ccc(C2/C(=C(/O)c3ccc4c(c3)CC(C)O4)C(=O)C(=O)N2Cc2ccncc2)cc1` (stereo unspecified) belongs “inactive”; to `CCc1ccc(Nc2n[n+](-c3ccccc3)c(-c3cccc(Cl)c3Cl)s2)cc1`, 4.15 µM (active).
As to `Cc1ccnc(NS(=O)(=O)c2ccc(NC(=O)c3oc4ccccc4c3C)cc2)n1`, the Potency result is “inactive”.
As for `COc1ccccc1CNS(=O)(=O)c1ccc2c(c1)NC(=O)CS2`, the Potency entry is “inactive”.
Same read-out and setting: for `Cc1ccc(S(=O)(=O)CC(=O)Nc2sc(C)c(C)c2C(N)=O)cc1` the value was “inactive”.
Take `Cc1ccc(CNC(=O)Cn2cnc(S(=O)(=O)N3CCCCC3)c2)o1`: the Potency entry was “inactive”.
The same measure, in the same setting: for `CN(CC(=O)NCc1ccc2c(c1)OCO2)CC(=O)Nc1ccc(F)c(F)c1F` the value was “inactive”.
The same measure, in the same setting: for `O=C(O)c1ccc(NC(=O)c2ccc(COc3ccc(Cl)cc3)o2)cc1` the value was “inactive”; for `CCCc1cc(=O)[nH]c2nnc(SCC(=O)Nc3nnc(SCC)s3)n12`, “inactive”.
As to `Cc1cccc(NC(=O)C2CCCN(C(=O)NCc3ccccc3)C2)c1C` (stereo unspecified), the Potency entry is “inactive”.
Turning to `CCOC(=O)N1CCN(C(=O)C(=O)Nc2sc3c(c2C#N)CC(C)(C)OC3)CC1`, the Potency entry was “inactive”.
On the same count and under the same terms, for `Cc1sc(NC(=O)c2ccc3ncsc3c2)c(C(N)=O)c1C` the value was “inactive”; for `CC(=O)Nc1ccc(S(=O)(=O)Nc2cc(C)cn(Cc3ccc(C)cc3)c2=O)cc1`, “inactive”.
On the same count and under the same terms, to `COc1ccc(/C=C/C(=O)Nc2cccnc2)cc1OC` belongs “inactive”; to `COc1ccc(CN2CCCC(C(=O)N3CCCCC3)C2)cc1` (stereo unspecified), “inactive”; to `CCOC(=O)c1nnn(-c2nonc2OC)c1-c1ccccc1`, “inactive”.
Same read-out and setting: for `CCN1C(=S)N[C@@H](CCc2ccccc2)[C@H](C(=O)OC)[C@H]1C` the value was “inactive”; for `C[C@]12CC[C@@H]3c4ccc(O)cc4C[C@@H](CCCCCCCCCS(=O)CCCC(F)(F)C(F)(F)F)C3[C@@H]1CC[C@@H]2O` (stereo partly specified), 9.53 µM (active).
In the case of `CCc1cc(C(N)=O)c(NC(=O)c2ccc(OC)cc2)s1`, the Potency result was “inactive”.
Same read-out and setting: to `NC(N)=N/N=C/c1ccc(OCc2ccc(Cl)cc2Cl)cc1` belongs 9.28 µM (active).
For the compound `Cc1c(C)c(C)c(S(=O)(=O)N2CCC3(CC2)OCCO3)c(C)c1C`, the Potency entry is “inactive”.
Consider `COc1ccccc1NC(=O)C(C)OC(=O)c1ccc(-n2cnnn2)cc1` (stereo unspecified), for which the Potency result was “inactive”.
As for `O=C(/C=C/c1cccc([N+](=O)[O-])c1)N1CCN(Cc2ccccc2)CC1`, the Potency entry is “inactive”.
Still for that read-out and setting: to `O=C(Nc1cccc(-c2nnc(-c3ccccc3)o2)c1)C1CCCO1` (stereo unspecified) belongs “inactive”.
On to `COC(=O)c1ccc(NC(=O)c2cc(Cl)ccc2OC)cc1`, for which the activity change, negative = inhibition is -5.41% [at 5.75 µM].
`CCN1C(=NCCc2cccnc2)N[C@@H](c2ccccc2)[C@H](C(=O)OC)[C@H]1C`: the Potency entry was “inactive”.
For `S=C(NCc1ccc(Cl)cc1)NC12CC3CC(CC(C3)C1)C2`, the Potency was 11.7 µM (active).
Take `Cc1ccn2c(=O)nc(SCC(=O)NCc3ccc(F)cc3)nc2c1`: the Potency result was “inactive”.
On to `CCc1cc(C(=O)c2ccc(OC)cc2)c(NC(=O)CN2CCN(C)CC2)s1`, for which the Potency is 5.22 µM (active).
With `CC1CC2=C(CC1/C=N/NC(N)=S)C(C)(C)CCC2` (stereo unspecified), the Potency is 13.1 µM (active).
For `Cc1cc(C)c2[nH]c(=O)c(C(c3nnnn3Cc3ccc4c(c3)OCO4)N3CCCC3)cc2c1` (stereo unspecified), the Potency is 13.1 µM (active).
On the same count and under the same terms, to `COc1ccc(CNC(=O)C2CCN(S(=O)(=O)N3CCOCC3)CC2)cc1` belongs “inactive”; to `COCCN1C(=O)N(c2ccc(Cl)cc2)C(=O)C1CC(=O)Nc1cc(OC)cc(OC)c1` (stereo unspecified), “inactive”; to `CSc1nc2ccc(C)cc2c(=O)n1-c1cccnc1`, “inactive”.
As to `OCCN1CCN(c2nnc(-c3ccccc3)c3ccccc23)CC1`, the Potency result is “inactive”.
`COc1ccc2c(C(=O)c3ccc(C)cc3)n(CCC(N)=O)[n+]([O-])c2c1`: the Potency result is “inactive”.
As to `CCOC(=O)C1(CCOC)CCN(Cc2cc3ccccc3s2)CC1`, the Potency entry is “inactive”.
In the case of `CSc1ncc(C(=O)Nc2ccc(C)cc2C)c(C)n1`, the Potency entry was “inactive”.
As to `CCOC(=O)C1=C(C)NC(C)=C(C(=O)OCC)C1c1ccccn1`, the Potency result is “inactive”.
On to `O=C(CCc1ccccc1)Nc1ccnn1C1CCN(Cc2ccc(OCCO)cc2)CC1`, for which the Potency result was “inactive”.
The same measure, in the same setting: to `Cc1ccc(S(=O)(=O)N2CCN=C2SCc2c(F)cccc2Cl)cc1` belongs “inactive”; to `CCN(CC(=O)Nc1ccccc1C(F)(F)F)C(=O)C1CCN(C(=O)Nc2ccccc2)CC1`, 11.7 µM (active); to `CCC(c1nnnn1Cc1ccccc1)N(Cc1cc2cc(OC)ccc2[nH]c1=O)CC1CCCO1` (stereo unspecified), 5.86 µM (active).
Regarding `CCOC(=O)c1cnc(-n2nc(C)cc2C)nc1NNc1cc(C)nc(-c2ccccc2)n1`, the Potency is 3.29 µM (active).
For the compound `CC1CN(C(=S)Nc2ccc(S(N)(=O)=O)cc2)CC(C)O1` (stereo unspecified), the Potency entry is “inactive”.
Regarding `COc1cc(C)cc(CN2CCC(Cc3ccccc3)CC2)c1O`, the Potency is 0.928 µM (active).
As for `CCCCN1C(=O)C(=O)N(CC(=O)Nc2cccc(C(C)=O)c2)C1=O`, the Potency entry was “inactive”.
As for `COc1ccc(NC(=O)c2cc([N+](=O)[O-])ccc2NC(=O)CNC2CCCCC2C)c(OC)c1` (stereo unspecified), the Potency is 6.57 µM (active).
Still for that read-out and setting: to `O=C(/C=C/c1cccc([N+](=O)[O-])c1)OCC(=O)N1CCOCC1` belongs “inactive”; to `Cc1ccc(S(=O)(=O)Cn2nnnc2CN2CCN(Cc3ccc4c(c3)OCO4)CC2)cc1`, “inactive”; to `Cc1sc2ncnc(N3CCC(C(=O)NNC(=O)c4ccc(F)cc4)CC3)c2c1C`, 11.7 µM (active).
In the case of `CCCCCCCCCc1ccc(OCCOCCOCCOCCOCCOCCOCCOCCOCCO)cc1`, the Potency is 8.49 µM (active).
On the same count and under the same terms, to `COc1cc(C(=O)Nn2c(CC(C)C)nc3ccccc3c2=O)cc(OC)c1OC` belongs “inactive”; to `CC(C)n1c(=O)[nH]c2cc(C(=O)Nc3ccccc3)ccc21`, “inactive”; to `CCCn1cc(S(=O)(=O)c2ccc(C)cc2)c(=O)c2cc(OCC)ccc21`, “inactive”.
Still for that read-out and setting: for `CCOC(=O)c1c(C)nc(-c2ccccc2)nc1NC(=O)C(C)C` the value was “inactive”.
For `Cc1ccc(C(=O)COC(=O)CCN2C(=O)C3C4CCC(C4)C3C2=O)cc1C` (stereo unspecified), the Potency result is “inactive”.
